The full list was thinned out, with hits kept by preference.
ERK EGF block: blocks ERK signaling stimulated by EGF; HEK293-V1b, EGF-stimulated phospho-ERK AlphaScreen; Potency, µM (top dose mostly 11.5 µM), without a hit: at the highest dose activity change, negative = inhibition, usual class: inhibitors; 0.41% of 130,000 active; active = well fitted inhibition curve with a large enough effect;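 note: plate controls were stimulated vehicle wells for no effect and unstimulated vehicle basal for full effect; nearly all actives have a fitted effect of over 55% in size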
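Cell line HEK293 (stable V1b), low serum overnight. Pretreatment: compound 30 min, 37C. EGF 25 nM, 5 min. Detection: SureFire AlphaScreen, 5 h RT. AC50 via standard Hill equation.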
* marks the source's active call; other numbers are inactive results; [ ] = dose if it differs, or a comment. Potency is the fitted concentration of half-maximal effect.

How did CCCN1C(=O)/C(=C\C=C2/C=CN(CC)c3ccccc32)SC1=S do in these assays?
ERK EGF block: 13%

What do the screens show for `CC(C)C[C@@H](CC(=O)N[C@@H](CCCN)CC(=O)N[C@@H]1CCNC[C@H]1C(=O)N[C@H](CC(=O)N[C@@H](CCC(=O)O)CC(=O)O)Cc1ccccc1)NC(=O)[C@@H]1CCCC[C@H]1N`?
ERK EGF block: 1%

Results for CCOC(=O)c1[nH]cnc1N=Nc1c(O)ccc2ccccc12 ?
ERK EGF block: -16%

Results for CC(C)[C@@H]1NC(=O)c2cc([N+](=O)[O-])cc(I)c2OCC[C@@H](C(N)=O)NC(=O)[C@H](CCC(=O)O)NC1=O ?
ERK EGF block: -5%

Results for Cc1cccc(N=C2NC(=O)/C(=C/c3cccs3)S2)c1 ?
ERK EGF block: 25µM*

Results for Cc1cccc(NC2=C/C(=N/S(=O)(=O)c3cccs3)c3ccccc3C2=O)c1 ?
ERK EGF block: 8%

What do the screens show for `CC/C=C\C/C=C\C/C=C\C/C=C\C/C=C\CCCC(=O)O`?
ERK EGF block: 3%

Results for N#Cc1cccc(NC(=O)N2CC[C@@]3(CCCN(C(=O)c4ccco4)C3)C2)c1 ?
ERK EGF block: -2%

How did CCCN1C=CC(=CC=C(C#N)C#N)C=C1 do in these assays?
ERK EGF block: 28%[57.5 µM]

What do the screens show for `Fc1ccc(C(CNC(=S)NC2CCCCC2)N2CCOCC2)cc1` (stereo not drawn)?
ERK EGF block: 2%

What do the screens show for `CCN1/C(=C\C(=S)Nc2ccccc2)Sc2ccccc21`?
ERK EGF block: 5%

What do the screens show for `CCOC(=O)C1=C(O)C(=O)N(c2ccccc2)C1c1cccc([N+](=O)[O-])c1` (stereo not drawn)?
ERK EGF block: 11%[57.5 µM]

Results for O=C(O)[C@H]1CN[C@H](C(=O)O)C1 ?
ERK EGF block: -1%

How did O=C(c1cnccn1)N1CCC2(CC1)CCN(c1ccccc1)CC2 do in these assays?
ERK EGF block: 6%

How did CC(C)C[C@@H](CC(=O)N[C@H](CC(=O)N[C@@H]1CCCC[C@H]1C(=O)N[C@H](CC(=O)N[C@@H](CCC(=O)O)CC(=O)O)Cc1ccccc1)C(C)C)NC(=O)[C@@H]1CNCC[C@H]1N do in these assays?
ERK EGF block: 2%

Results for CCN1/C(=C2\OC(=S)N(C)C2=O)C=Cc2ccccc21 ?
ERK EGF block: -2%

What do the screens show for `COc1ccc(-c2nn(-c3ccccc3)cc2/C=N/Nc2ccc3ccccc3n2)cc1OC`?
ERK EGF block: 4%

What do the screens show for `COc1ccc(/C=C/C(=O)c2cc(Cl)ccc2O)c(OC)c1`?
ERK EGF block: 2%[57.5 µM]

What do the screens show for `Cc1ccc(CNCC(=O)Nc2cccc(S(=O)(=O)NC3=NCCCCC3)c2)cc1`?
ERK EGF block: 4%

Results for O=C1/C(=C/c2ccccn2)SC(=S)N1c1cccc(O)c1 ?
ERK EGF block: 4%[57.5 µM]

What do the screens show for `O=C(/C=C/c1ccc2c(c1)OCO2)NCCCN1CCOCC1`?
ERK EGF block: -14%

Results for CN(C(=O)CSc1nnc(-c2ccc(F)cc2)c2ccccc12)C1CCS(=O)(=O)C1 (stereo not drawn) ?
ERK EGF block: -11%

What do the screens show for `O=C(O)c1ccc(OCCn2ccnc2)cc1`?
ERK EGF block: -7%[57.5 µM]

Results for CCOc1ccc2c(c1)-c1c(ssc1=S)C(C)(C)N2C(=O)CSC1=NCCS1 ?
ERK EGF block: 18µM*

What do the screens show for `COc1ccccc1NC(=S)N(c1ccccc1)C(C)C`?
ERK EGF block: 1%

How did O=c1cnc2cnc(N3CCOCC3)nc2n1Cc1ccc(F)cc1 do in these assays?
ERK EGF block: -3%

What do the screens show for `CC1=NN(c2ccc(Cl)cc2)C(=O)/C1=C\c1cccn1-c1ccc(S(N)(=O)=O)cc1`?
ERK EGF block: 25µM*

Results for CCN(CC)Cc1c(O)ccc2c1O/C(=C\C=C\c1ccccc1)C2=O ?
ERK EGF block: -9%[57.5 µM]

What do the screens show for `CC1CN(c2ccc(S(=O)(=O)N3CCCC3)cn2)CC(C)O1` (stereo not drawn)?
ERK EGF block: 7%[57.5 µM]

How did Cn1c(N2CCOCC2)c(/C=N/O)c2ccccc21 do in these assays?
ERK EGF block: -16%

How did C=C[C@@]1(C)CC(=O)[C@@]2(O)[C@@]3(C)[C@@H](O)CCC(C)(C)[C@@H]3[C@H](OC(=O)CCN(C)C)[C@H](OC(C)=O)[C@@]2(C)O1 do in these assays?
ERK EGF block: -1%

Results for CCc1cccc(Nc2cc(C)nc3ncnn23)c1 ?
ERK EGF block: -6%

How did O=C(COc1ccc(Cl)cc1Cl)NC(=S)Nc1ccc(CN2CCOCC2)cc1 do in these assays?
ERK EGF block: 20µM*

Results for C=C1C(=O)C=C2CN(C(=O)c3ccccc3)[C@@](Cc3ccc(F)cc3)(C(=O)OC)[C@@H]12 ?
ERK EGF block: 22µM*

Results for COc1cc(/C=C(\C#N)C(N)=O)cc(CSc2nc3ccccc3s2)c1O ?
ERK EGF block: -4%

How did Cc1ccc(S(=O)(=O)N/N=C/c2cccn2-c2ccc(Cl)cc2)cc1 do in these assays?
ERK EGF block: 2%[57.5 µM]

How did COC1=C(Nc2ccc(OC)cc2)C(=O)c2ccccc2C1=O do in these assays?
ERK EGF block: 13µM*

What do the screens show for `O=C(c1ccc(CSc2nc3ccncc3[nH]2)cc1)N1CCN(c2cccc(Cl)c2)CC1`?
ERK EGF block: 18µM*

Screening results (PubChem BioAssay)
